Results as given in PubChem BioAssay AID1159580 (chemical genetic matrix, 2015).
Among all 5,500 compounds or so, about 2,000 (36%) were called active. Not shown: some 18% with an inconclusive outcome. Rule as the data show it: active = normalized growth mostly below about 0.91 (no sharp cut-off); inconclusive = no clear call, values can overlap the other calls; inactive = mostly above about 0.92. This is one part of the list.

Assay: chemical genetic growth profiling, strain panel (AID 1159580);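 also: tested at 20 µM; growth read once vehicle control cultures reached saturation at 30 °C; 1 = growth at the plate median or of vehicle wells; lower values mean less growth of the strain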
Conditions: growth OD

Measured: normalized growth

COc1ccc2c(C)cc(=O)oc2c1
inactive: S. cerevisiae deletion strains, locus YJL187C, strain SWE1 (second series), stronger effect = lower value 1.02 | S. cerevisiae deletion strains, locus YJL187C, strain SWE1, stronger effect = lower value 0.997 | S. cerevisiae deletion strains, locus YJR066W, strain TOR1, stronger effect = lower value 0.933 | S. cerevisiae deletion strains, locus YKL009W, strain mrt4, stronger effect = lower value 1.02 | S. cerevisiae deletion strains, locus YKL068W, stronger effect = lower value 1.03 | S. cerevisiae deletion strains, locus YKL085W, strain MDH1 (second series), stronger effect = lower value 1.01 | S. cerevisiae deletion strains, locus YKL085W, strain MDH1, stronger effect = lower value 1.01 | S. cerevisiae deletion strains, locus YKL160W, strain elf1, stronger effect = lower value 1 | S. cerevisiae deletion strains, locus YKL190W, strain CNB1, stronger effect = lower value 1 | S. cerevisiae deletion strains, locus YKR001C, strain vps1, stronger effect = lower value 1.03 | S. cerevisiae deletion strains, locus YKR026C, strain gcn3, stronger effect = lower value 0.991 | S. cerevisiae deletion strains, locus YKR091W, strain srl3, stronger effect = lower value 0.987 | S. cerevisiae deletion strains, locus YLL001W, strain dnm1, stronger effect = lower value 0.986 | S. cerevisiae deletion strains, locus YLL026W, stronger effect = lower value 1 | S. cerevisiae deletion strains, locus YLL041C, strain sdh2, stronger effect = lower value 0.993 | S. cerevisiae deletion strains, locus YLR027C, strain aat2, stronger effect = lower value 0.991 | S. cerevisiae deletion strains, locus YLR039C, strain RIC1, stronger effect = lower value 1.01 | S. cerevisiae deletion strains, locus YLR058C, strain SHM2, stronger effect = lower value 1.01 | S. cerevisiae deletion strains, locus YLR102C, strain apc9, stronger effect = lower value 1.04 | S. cerevisiae deletion strains, locus YLR113W, strain HOG1, stronger effect = lower value 0.998 | S. cerevisiae deletion strains, locus YLR221C, strain rsa3, stronger effect = lower value 0.993 | S. cerevisiae deletion strains, locus YLR258W, strain gsy2, stronger effect = lower value 0.972 | S. cerevisiae deletion strains, locus YLR262C, strain YPT6 (second series), stronger effect = lower value 0.964 | S. cerevisiae deletion strains, locus YLR268W, strain sec22, stronger effect = lower value 1.03 | S. cerevisiae deletion strains, locus YLR320W, strain mms22, stronger effect = lower value 1 | S. cerevisiae deletion strains, locus YLR330W, strain CHS5, stronger effect = lower value 1.01 | S. cerevisiae deletion strains, locus YLR342W, strain FKS1, stronger effect = lower value 0.989 | S. cerevisiae deletion strains, locus YLR357W, strain rsc2, stronger effect = lower value 0.966 | S. cerevisiae deletion strains, locus YLR370C, strain arc18, stronger effect = lower value 0.997 | S. cerevisiae deletion strains, locus YLR371W, strain rom2, stronger effect = lower value 0.998 | S. cerevisiae deletion strains, locus YLR384C, strain iki3, stronger effect = lower value 0.996 | S. cerevisiae deletion strains, locus YLR418C, strain cdc73, stronger effect = lower value 1.03 | S. cerevisiae deletion strains, locus YML016C, strain PPZ1, stronger effect = lower value 1.02 | S. cerevisiae deletion strains, locus YML032C, strain rad52, stronger effect = lower value 1.01 | S. cerevisiae deletion strains, locus YML120C, strain ndi1, stronger effect = lower value 1.02 | S. cerevisiae deletion strains, locus YML124C, strain tub3, stronger effect = lower value 1.02 | S. cerevisiae deletion strains, locus YMR058W, strain fet3, stronger effect = lower value 0.987 | S. cerevisiae deletion strains, locus YMR078C, strain ctf18, stronger effect = lower value 1.03 | S. cerevisiae deletion strains, locus YMR125W, strain sto1, stronger effect = lower value 0.982 | S. cerevisiae deletion strains, locus YMR129W, stronger effect = lower value 1.01 | S. cerevisiae deletion strains, locus YMR205C, strain PFK2, stronger effect = lower value 0.988 | S. cerevisiae deletion strains, locus YMR223W, strain ubp8, stronger effect = lower value 1.02 | S. cerevisiae deletion strains, locus YMR231W, strain pep5, stronger effect = lower value 0.988 | S. cerevisiae deletion strains, locus YMR307W, strain GAS1, stronger effect = lower value 0.994 | S. cerevisiae deletion strains, locus YNL067W, strain RPL9B, stronger effect = lower value 1.01 | S. cerevisiae deletion strains, locus YNL071W, strain lat1, stronger effect = lower value 0.976 | S. cerevisiae deletion strains, locus YNL183C, strain NPR1, stronger effect = lower value 0.933 | S. cerevisiae deletion strains, locus YNL209W, strain ssb2, stronger effect = lower value 1 | S. cerevisiae deletion strains, locus YNL233W, strain BNI4, stronger effect = lower value 1.02 | S. cerevisiae deletion strains, locus YNL248C, strain rpa49, stronger effect = lower value 0.923 | S. cerevisiae deletion strains, locus YNL250W, strain rad50, stronger effect = lower value 1.04 | S. cerevisiae deletion strains, locus YNL271C, strain bni1, stronger effect = lower value 1.03 | S. cerevisiae deletion strains, locus YNL298W, strain CLA4, stronger effect = lower value 1.01 | S. cerevisiae deletion strains, locus YNL307C, strain MCK1, stronger effect = lower value 1.04 | S. cerevisiae deletion strains, locus YNL322C, strain KRE1 (second series), stronger effect = lower value 1 | S. cerevisiae deletion strains, locus YNL322C, strain KRE1, stronger effect = lower value 1.01 | S. cerevisiae deletion strains, locus YNR049C, strain mso1, stronger effect = lower value 0.969 | S. cerevisiae deletion strains, locus YNR052C, strain pop2, stronger effect = lower value 1.02 | S. cerevisiae deletion strains, locus YOL012C, strain htz1 0.756 | S. cerevisiae deletion strains, locus YOL147C, strain pex11, stronger effect = lower value 1.03 | S. cerevisiae deletion strains, locus YOR001W, strain rrp6, stronger effect = lower value 0.97 | S. cerevisiae deletion strains, locus YOR061W, strain CKA2, stronger effect = lower value 1.01 | S. cerevisiae deletion strains, locus YOR069W, strain VPS5, stronger effect = lower value 1.01 | S. cerevisiae deletion strains, locus YOR070C, strain gyp1, stronger effect = lower value 1 | S. cerevisiae deletion strains, locus YOR080W, strain dia2, stronger effect = lower value 0.99 | S. cerevisiae deletion strains, locus YOR083W, strain WHI5, stronger effect = lower value 0.987 | S. cerevisiae deletion strains, locus YOR106W, strain vam3, stronger effect = lower value 0.959 | S. cerevisiae deletion strains, locus YOR136W, strain idh2, stronger effect = lower value 1.03 | S. cerevisiae deletion strains, locus YOR144C, strain elg1, stronger effect = lower value 1.02 | S. cerevisiae deletion strains, locus YOR184W, strain ser1, stronger effect = lower value 1.02 | S. cerevisiae deletion strains, locus YOR231W, strain MKK1, stronger effect = lower value 0.954 | S. cerevisiae deletion strains, locus YOR265W, strain rbl2, stronger effect = lower value 0.996 | S. cerevisiae deletion strains, locus YOR270C, strain vph1, stronger effect = lower value 0.803 | S. cerevisiae deletion strains, locus YOR290C, strain snf2, stronger effect = lower value 1 | S. cerevisiae deletion strains, locus YOR316C, strain cot1, stronger effect = lower value 1.02 | S. cerevisiae deletion strains, locus YPL051W, strain arl3, stronger effect = lower value 1.01 | S. cerevisiae deletion strains, locus YPL078C, strain atp4, stronger effect = lower value 0.994 | S. cerevisiae deletion strains, locus YPL106C, strain sse1, stronger effect = lower value 0.943 | S. cerevisiae deletion strains, locus YPL240C, strain hsp82, stronger effect = lower value 1.01 | S. cerevisiae deletion strains, locus YPL256C, strain CLN2, stronger effect = lower value 1.01 | S. cerevisiae deletion strains, locus YPR119W, strain clb2, stronger effect = lower value 1.02 | S. cerevisiae deletion strains, locus YPR141C, strain kar3, stronger effect = lower value 1.02 | S. cerevisiae deletion strains, locus YPR163C, strain tif3, stronger effect = lower value 1.03 | S. cerevisiae deletion strains, locus YPR167C, strain met16, stronger effect = lower value 1.02 | S. cerevisiae deletion strains, strain wtn01, stronger effect = lower value 1.01 | S. cerevisiae strains, strain wild type, stronger effect = lower value 1.01
